# Test results published in PubChem BioAssay AID588676 (Johns Hopkins Ion Channel Center, 2011).
# The campaign covered roughly 310,000 compounds. About 3,900 (1.3%) were called active.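 How the source made its calls: active means calcium-response B-score plate-corrected more than 3 library SD below zero, starting fluorescence within 5 deviations, no agonist response on first addition; inactive means the rest.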 The full list was thinned out, with actives kept by preference.
# Target: Mas-related G-protein coupled receptor member X1 (Homo sapiens) (UniProt Q96LB2)
# Sequence (Q96LB2 whole entry, looked up): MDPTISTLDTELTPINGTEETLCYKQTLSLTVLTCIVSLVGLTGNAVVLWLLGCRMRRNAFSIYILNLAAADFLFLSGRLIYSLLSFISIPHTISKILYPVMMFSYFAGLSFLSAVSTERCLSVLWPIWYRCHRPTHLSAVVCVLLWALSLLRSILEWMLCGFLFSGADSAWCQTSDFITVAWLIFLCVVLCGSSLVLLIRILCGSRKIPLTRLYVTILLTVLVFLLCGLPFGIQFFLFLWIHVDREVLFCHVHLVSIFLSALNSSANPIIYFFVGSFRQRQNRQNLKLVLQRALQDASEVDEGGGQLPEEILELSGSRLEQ
# Test: antagonists of human MrgX1 receptor, primary screen, HEK293 cells, Fluo-4 calcium flux (AID 588676);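 on B-score: peak minus trough fluorescence over baseline after final BAM8-22 challenge near maximal dose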
# Details: Fluo-4, BAM8-22 antagonism, at 10 µM; hits give low values
row,Structure (SMILES),B-score
1,CCc1nn(CC(=O)N2CCN(c3cc(C)ccc3C)CC2)c(=O)c2cc3occc3n12,inactive
2,O=C(O)CSC(NC(=O)c1cccnc1)(C(F)(F)F)C(F)(F)F,-5.59 (active)
3,COCCCNC(=O)C1CCN(c2ccc(N3CCOCC3)nn2)CC1,-6.39 (active)
4,O=C(c1ccccc1)C(Cn1cncn1)C(Sc1ccccc1)c1ccccc1 (stereo not drawn),-5.84 (active)
5,O=C(COc1ccc(Cl)cc1)NC(=S)Nc1ccccc1N1CCOCC1,-5.65 (active)
6,CC(NCc1cccs1)C(=O)Nc1cc(Cl)cc(Cl)c1 (stereo not drawn),inactive
7,C=CCNC(=O)c1csc(-c2ccccc2)n1,-6.07 (active)
8,Cc1ccccc1OCC(=O)Nc1nc(C)c(C(=O)N(C)C)s1,inactive
9,Cc1ccnc(NC(=O)Cn2ccc([N+](=O)[O-])n2)c1,inactive
10,N#Cc1cccc(CN2CCC(=O)N([C@H](CO)c3ccccc3)CC2)c1,inactive
11,CC(=O)N(C)c1ccc(NC(=O)C(F)(F)F)cc1,-7.18 (active)
12,CCOC(=O)[C@H]1CCC[C@@H](NS(=O)(=O)c2ccc(NC(C)=O)cc2)C1,inactive
13,CCn1cc(C(=O)NCCCN2CCCCCC2)c(=O)c2cc(S(=O)(=O)N3CCc4ccccc4C3)ccc21,inactive
14,COc1cc(CCC(=O)N2CCN(c3ccccc3Cl)CC2)cc(OC)c1OC,inactive
15,CC(Sc1cccc[n+]1[O-])C(=O)Nc1cccc(S(=O)(=O)N2CCOCC2)c1 (stereo not drawn),inactive
16,Cc1cccc(-[n+]2c(-c3cccc(Br)c3)[nH]c3nc4ccccc4nc32)c1,inactive
17,Cc1ccc(C(=O)N2CC(=O)Nc3ccc(F)cc3C2c2ccc(F)cc2)cc1 (stereo not drawn),inactive
18,O=C(COc1ccccc1)Nc1ccc(C(=O)N2CCCC2)cc1,inactive
19,CSc1ccc(NC(=O)/C=C/C(=O)O)cc1,inactive
20,Cc1ccc(S(=O)(=O)N2CCN(C)CC2)cc1C(=O)NC1CCCCC1,inactive
21,CC(Oc1ccccc1F)C(=O)NN (stereo not drawn),inactive
22,Cc1cc(NC(=O)CSC2=NS(=O)(=O)c3cc(Cl)ccc3N2)no1,inactive
23,Cc1c(NC(=O)CCC2CCCCC2)cc(C(=O)N2CCOCC2)cc1[N+](=O)[O-],inactive
24,COc1cccc(-c2cccc(NC(=O)C3CCN(C4CCC4)CC3)c2)c1,inactive
25,CCOc1cc(C(=O)Nc2ncccn2)cc(OCC)c1OCC,inactive
26,COC(=O)c1ccc(NC(=O)CSc2nc(N)c(NC(=O)c3ccc(Br)o3)c(=O)[nH]2)cc1,inactive
27,Cc1cccc(CSc2ccc(-c3cccs3)nn2)c1,inactive

row,Structure (SMILES),B-score
1,C=CCSc1nsc(NC(=O)Nc2cccc(C(C)=O)c2)n1,inactive
2,O=C(NC1CCN(Cc2ccccc2)CC1)c1cc(Br)c(Br)[nH]1,inactive
3,O=C(Nc1cccc([N+](=O)[O-])c1)N1CCc2ccccc2C1,inactive
4,Cc1ccc(C(=O)N/C(=C\c2ccco2)C(=O)NC2CCS(=O)(=O)C2)cc1 (stereo not drawn),inactive
5,CC1(C(=O)NNC(=S)NCC2CCCO2)CC1(Cl)Cl (stereo not drawn),-5.39 (active)
6,Cc1cc(C)n(CCNC(=O)CC2C(=O)NCCN2Cc2ccc(C)o2)n1 (stereo not drawn),-4.73 (active)
7,O=C(Nc1ccc(C(=O)O)c(O)c1)c1ccccc1,inactive
8,CCOc1ccc(Nc2nc(Cc3nnc(SCC(=O)c4ccc(C)cc4)o3)cs2)cc1,inactive
9,CC1CCN(Cc2nc(-c3ccc(Cl)cc3)no2)CC1,inactive
10,C/C(=N/O)c1ccc(N2C(=O)C3C4C=CC(C3C2=O)C2C3C(=O)N(c5ccc(/C(C)=N/O)cc5)C(=O)C3C42)cc1 (stereo not drawn),inactive
11,CCOc1cc(/C=C2/N=C(c3ccc(C(C)(C)C)cc3)OC2=O)cc(Cl)c1OS(C)(=O)=O,inactive
12,COC(=O)C1=C(O)/C(=C/c2ccc(OCC(=O)Nc3ccccc3)cc2)N=C1C,inactive
13,Fc1ccccc1OCCCCn1cncn1,inactive
14,COc1ccccc1NC(=O)CCC(=O)OC(C)C(=O)c1ccccc1 (stereo not drawn),inactive
15,CCCCCCCCCCOC(=O)Cn1c(COc2cccc(OC)c2)[n+](C)c2ccccc21,-13.2 (active)
16,O=C(c1cc(-c2ccccc2O)on1)N1CCCC1,inactive
17,COc1ccc(/C=N/NC(=O)c2cc(-c3cccc(C)c3)nc3ccccc23)cc1O,inactive
18,Cc1ccc(S(=O)(=O)N2CCN(C(=O)c3ccccc3-c3nc4ccccc4s3)CC2)c(C)c1,-4.66 (active)
19,CCCCCCn1c(CN2CCCC(C)C2)nc2c1c(=O)n(C)c(=O)n2C (stereo not drawn),inactive
20,COc1ccc(NC(=S)N2N=CCC2c2ccccc2)cc1 (stereo not drawn),-7.31 (active)
21,CSCC[C@H](NC(=O)N1CCn2c1nc1ccccc12)C(=O)NCc1ccc2c(c1)OCO2,inactive
22,Cc1ccc(N2C(=O)C3C4C=CC(CC4)C3C2=O)cc1Br (stereo not drawn),inactive
23,CC(Nc1nc(C(F)(F)F)nc2ccccc12)c1cccs1 (stereo not drawn),inactive
24,O=[N+]([O-])c1ccc(N2CCN(S(=O)(=O)c3ccccc3)CC2)cc1N1CCc2ccccc2C1,inactive
25,COc1ccc(C2/C(=C(/O)c3ccc4c(c3)CC(C)O4)C(=O)C(=O)N2Cc2ccncc2)cc1 (stereo not drawn),inactive
26,Cc1ccc2c(CSc3nncs3)cc(=O)oc2c1,inactive
